Source: the supplement of paper PMC3334620
Whole data set: some 33,000 sequences, median “E-score (-0.5 to 0.5)” near -0.0034, cut for the highest 2% near 0.25. The entries come from a sample that favours the highest values as a whole.

These sequences were tested against T1, Yap3 (UniProt P38749) (assay: PBM E-score (8-mer binding enrichment) (E-score (-0.5 to 0.5)); higher = stronger / more preferred TF binding). Details: protein concentration: 100 nM; construct: GST-full length.
T1 sequence: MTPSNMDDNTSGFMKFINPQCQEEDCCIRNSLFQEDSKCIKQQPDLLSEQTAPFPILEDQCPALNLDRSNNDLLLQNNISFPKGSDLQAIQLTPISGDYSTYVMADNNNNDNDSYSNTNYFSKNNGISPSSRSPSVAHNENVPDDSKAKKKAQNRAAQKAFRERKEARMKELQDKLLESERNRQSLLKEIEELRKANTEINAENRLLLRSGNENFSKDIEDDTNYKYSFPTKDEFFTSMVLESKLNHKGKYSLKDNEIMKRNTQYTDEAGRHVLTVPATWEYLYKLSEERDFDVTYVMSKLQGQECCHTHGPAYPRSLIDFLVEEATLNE
How it was run: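 For each ungapped eight-base word taken together with its reverse complement, the Universal PBM Analysis Suite assigned an E-score. Binding data came from GST-tagged yeast transcription factors, applied at about 100-200 nM, on universal all-10-mer Agilent arrays made double-stranded by primer extension. Fluorescent anti-GST marked bound protein, and scans were normalised with masliner.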

Row | Sequence | PBM E-score
1 | ACATCCAT | 0.0624
2 | CTATGGGC | -0.0642
3 | TGCGAAAA | 0.0554
4 | TCGCGTAA | 0.302
5 | TTGGCCAA | -0.0814
6 | ACAATCCA | 0.287
7 | AATGAGAC | -0.0964
8 | AATCCCGG | -0.139
9 | GCGTAAAA | 0.231
10 | AGTTCTAA | -0.0287
11 | ATCGGAAA | 0.112
12 | TAACGCTA | 0.023
13 | ATAATGTA | 0.292
14 | ATATATCA | 0.118
15 | ATACGGAA | 0.185
16 | ACTATTAT | 0.123
17 | AGTTGTTA | 0.114
18 | ACTTAGGG | -0.112
19 | ACTATATA | 0.328
20 | CTTATTTC | 0.251
21 | ACATAACA | 0.285
22 | TGTAGTAA | 0.128
23 | CGTCCCTA | -0.206
24 | ATACGTAA | 0.266
25 | CGGGCCTA | -0.255

Row | Sequence | PBM E-score
26 | CAATAACA | 0.0825
27 | TAATTGCA | 0.195
28 | ATGTGCAA | 0.059
29 | CCCTGTCC | -0.276
30 | AGTTGTGA | 0.108
31 | GTTACTGA | 0.106
32 | ATTAGGTA | 0.167
33 | CTCGAACC | -0.0728
34 | CACGGATA | 0.291
35 | AGACTTCC | -0.161
36 | ATTAATCG | 0.191
37 | CAAATATA | 0.0799
38 | GATGACAA | 0.264
39 | AATCGGGA | 0.0297
40 | GCTGTGCA | -0.205
41 | AGCTACTA | 0.0917
42 | CCAACATA | 0.305
43 | GAAATACC | 0.0809
44 | CACAGTAA | 0.265
45 | AATTAGAT | 0.245
46 | CAAATAAA | 0.197
47 | ATTTTAAA | 0.282
48 | AATATAAG | 0.353
49 | ACGAACCC | -0.133
50 | ATTGCAAA | 0.0883

Row | Sequence | PBM E-score
51 | CTGGTATA | -0.0636
52 | AGAATTAG | 0.0612
53 | ATTACTTA | 0.257
54 | TCAAGCAA | -0.15
55 | TTCCCGAA | 0.115
56 | ATGTGAAA | 0.134
57 | ACCAATTG | -0.0264
58 | AGAGCTCC | -0.275
59 | ATAAATAA | 0.307
60 | TTAATAAA | 0.372
61 | AACAATAC | 0.0469
62 | AATATTTC | 0.154
63 | ACCCATCT | 0.0208
64 | TTGTACAA | 0.185
65 | GATTATGC | 0.0614
66 | AGAACTGC | -0.131
67 | ATGCGCAT | 0.315
68 | AAAGCTGT | 0.15
69 | ATACAAGG | 0.145
70 | AACGACAT | 0.202
71 | AGGAAGAT | 0.13
72 | ACAAAGAA | 0.257
73 | GTGCGAGA | 0.0126
74 | CGATATCC | 0.146
75 | TGAGACAA | 0.0572

Row | Sequence | PBM E-score
76 | ATTTTAAC | 0.149
77 | TCTGCTAA | 0.0116
78 | CGAATATA | 0.148
79 | AACGAGGA | 0.0742
80 | GATCAGAC | -0.0877
81 | AATTATCA | 0.288
82 | CGTAATTC | 0.296
83 | ATAATCAA | 0.139
84 | AATTAGTG | 0.269
85 | ATATTTAC | 0.208
86 | CATTAGAA | 0.123
87 | TAGCGGAA | -0.00131
88 | CCTAATGA | 0.128
89 | CATATTAG | 0.184
90 | AAGCCAGC | -0.0187
91 | CCAGTAAG | -0.0333
92 | AGCTGGAA | -0.178
93 | TACTAAGA | 0.242
94 | GATAATAA | 0.113
95 | AAATTATT | 0.275
96 | TATAGTAA | 0.27
97 | TATCTGCA | 0.0463
98 | CCAGAAAC | 0.0139
99 | ATTGAAAG | 0.143
100 | TCTATAAA | 0.111

Row | Sequence | PBM E-score
101 | CGAATCGA | 0.301
102 | CTAAGTCA | 0.024
103 | CCCCGTCG | -0.309
104 | CAGAATCA | 0.0924
105 | AGATTTGG | -0.12
106 | ATTGAAAA | 0.266
107 | ATATTAAC | 0.274
108 | CCGCCAGC | -0.196
109 | CATGCACC | -0.191
110 | GATAAAAA | 0.192
111 | ATTAACAA | 0.282
112 | ATTAGATG | 0.261
113 | CTTCACTC | 0.0393
114 | GTCATTAA | 0.3
115 | CTACTGCC | -0.0886
116 | CCTCTGGA | -0.136
117 | AAGTATAA | 0.249
118 | TCTCAGCA | 0.0139
119 | ATTTTTAG | -0.0279
120 | CTTTATTA | 0.199
121 | GAAGTCGA | 0.0787
122 | CATAATAG | 0.189
123 | CGCATATA | 0.00761
124 | CTCACGAA | 0.05
125 | AATATTGC | 0.202

Row | Sequence | PBM E-score
126 | TACAGCTA | -0.115
127 | AACTTTAA | 0.234
128 | GTAATACA | 0.273
129 | CGTTTTAA | 0.126
130 | AAGCGTTC | -0.0829
131 | GCCTAACC | -0.151
132 | CAATCAAC | 0.217
133 | AACATAAT | 0.334
134 | AACAAAAC | 0.239
135 | GTAGTCAA | -0.0796
136 | GTAGATTA | 0.245
137 | ATAATAAA | 0.277
138 | AACTATAA | 0.186
139 | AGGTTCTG | -0.122
140 | CATAGTTA | 0.0154
141 | GACTGAAA | 0.0541
142 | ACATTTCG | 0.0557
143 | TACCACAA | 0.123
144 | ACAAAACA | 0.202
145 | TAGTACTA | 0.0913
146 | CTATATTC | 0.151
147 | ATAAAAGG | -0.011
148 | CGACTCCG | -0.24
149 | ACAATTCT | 0.0509
150 | ACGGAGAT | -0.0531

Row | Sequence | PBM E-score
151 | GTATTCAC | 0.113
152 | AGTAGATC | -0.0265
153 | GACTAATC | 0.175
154 | CTACGTTA | 0.0868
155 | ATTACGAG | 0.228
156 | GGAACGAC | -0.133
157 | GCTTCCCC | -0.346
158 | ACAGACAG | 0.0669
159 | CACCTTCA | 0.014
160 | AATTATTG | 0.195
161 | AGAATTAT | 0.197
162 | ATGTTGCA | 0.0661
163 | GTTAATCA | 0.256
164 | ATATGCGG | 0.0287
165 | ATATTAAG | 0.0834
166 | CGATGGGC | -0.18
167 | GAAAGATC | -0.0498
168 | TATTCACA | 0.27
169 | AATATGAG | 0.0655
170 | GGTATTTA | 0.104
171 | TCATTAAA | 0.258
172 | CAGGTGGG | -0.0568
173 | GAATCAAA | 0.0372
174 | AGACATAA | 0.136
175 | ATAAGAAC | 0.289

Row | Sequence | PBM E-score
176 | AGTTGTGC | 0.0195
177 | ATGTAGTA | 0.237
178 | ATATACTA | 0.306
179 | AGTATATC | 0.0292
180 | GCATGGGA | -0.197
181 | CTAATCAA | 0.219
182 | ATTACTCC | 0.143
183 | GCGAAGGA | -0.201
184 | CTCTCGGA | 0.00281
185 | CTGTGGCC | -0.361
186 | CTATGATA | 0.0744
187 | GATATAAA | 0.21
188 | TATATAAA | 0.274
189 | CAAAAACG | 0.136
190 | ATTACCAC | 0.136
191 | CTGGTCTA | -0.0194
192 | CTATCAAA | 0.155
193 | ACCTTATC | 0.0868
194 | GAAGACGC | -0.0463
195 | ATTATTAG | 0.259
196 | ACCTTCAC | 0.00082
197 | GAACAAAC | 0.227
198 | CCGTGAAG | -0.167
199 | CAAACTCC | -0.0365
200 | CTAATCTA | 0.00845

Row | Sequence | PBM E-score
201 | AAGAACAC | 0.147
202 | AATGCATT | 0.258
203 | CTTGTCCA | -0.0307
204 | AATAATGT | 0.233
205 | CAGGGTCC | -0.29
206 | ACATATTG | 0.11
207 | GTACAGAA | -0.00324
208 | AAGAACAG | 0.0639
209 | AATTGGGC | 0.0215
210 | TAGGAGAA | -0.178
211 | AAGCTGAG | 0.0158
212 | AATATATT | 0.331
213 | ACATGTAG | 0.302
214 | CGACTACA | 0.0886
215 | GGACATGA | -0.0945
216 | ATTATTTA | 0.289
217 | AATTATCT | 0.237
218 | TACAAATA | 0.299
219 | AGTATTAC | 0.26
220 | CAATAGAC | 0.111
